Measured values: paper PMC7862700, “An all-to-all approach to the identification of sequence-specific readers for epigenetic DNA modifications on cytosine”

Assays:
Test in all cases: DAPPL (digital affinity profiling via proximity ligation, sequencing); 10 mM Tris-HCl pH 7.5, 50 mM NaCl, 1 mM DTT, 4% glycerol, room temperature, 30 min; GST-TFs on glutathione beads, 16-mer random dsDNA library, 0.1% formaldehyde crosslink after washing; high values mean tight binding
[1] = biological target: T1, EHF (Homo sapiens, UniProt Q9NZC4 1-300); details: protein: recombinant; tags: N-terminal GST; dsDNA, one strand shown
T1 sequence: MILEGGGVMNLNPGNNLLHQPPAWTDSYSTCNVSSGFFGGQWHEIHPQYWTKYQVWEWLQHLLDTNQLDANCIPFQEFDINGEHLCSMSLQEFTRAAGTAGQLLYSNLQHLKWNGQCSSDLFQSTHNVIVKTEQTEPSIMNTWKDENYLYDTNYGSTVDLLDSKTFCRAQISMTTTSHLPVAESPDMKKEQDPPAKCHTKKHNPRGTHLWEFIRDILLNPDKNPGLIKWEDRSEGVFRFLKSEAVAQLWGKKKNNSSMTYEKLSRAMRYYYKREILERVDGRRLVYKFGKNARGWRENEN
Outline: (§1)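 GST fusions of human transcription factors were expressed in yeast and captured with glutathione beads. Once given DNA barcodes and pooled alongside a tag-only sample, they were incubated for 30 min at room temperature with 200 nmole of a random double-stranded 16-mer DNA library in Tris/NaCl/DTT/glycerol buffer, then washed, crosslinked (0.1% formaldehyde), proximity-ligated, PCR-amplified and sequenced on an Illumina NextSeq500. The binding signal of each hexamer is its read frequency for a factor divided by its frequency for the tag-only sample.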

[2] = biological target: T2, ELK3 (Homo sapiens, UniProt P41970 1-407); details: protein: recombinant; tags: N-terminal GST; dsDNA, one strand shown
T2 sequence: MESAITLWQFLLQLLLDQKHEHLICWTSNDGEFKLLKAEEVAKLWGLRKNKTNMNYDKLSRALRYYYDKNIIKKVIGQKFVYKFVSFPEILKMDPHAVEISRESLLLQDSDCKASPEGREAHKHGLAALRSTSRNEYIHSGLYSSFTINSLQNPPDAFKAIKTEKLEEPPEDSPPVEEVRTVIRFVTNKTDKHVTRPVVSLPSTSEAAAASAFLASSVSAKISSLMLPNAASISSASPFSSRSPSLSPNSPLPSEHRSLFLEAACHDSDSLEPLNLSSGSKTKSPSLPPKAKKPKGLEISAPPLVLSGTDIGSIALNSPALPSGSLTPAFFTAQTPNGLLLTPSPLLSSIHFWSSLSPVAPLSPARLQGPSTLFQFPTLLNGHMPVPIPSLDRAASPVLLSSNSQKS
Outline: as §1

[3] = biological target: HSF1 (Homo sapiens, UniProt Q00613 1-529); details: protein: recombinant; tags: N-terminal GST; chain copies: 3; dsDNA, one strand shown
Outline: as §1

[4] = biological target: ELF4 (Homo sapiens, UniProt Q99607 1-663); details: protein: recombinant; tags: N-terminal GST; dsDNA, one strand shown
Outline: as §1

[5] = biological target: T3, ELK4 (Homo sapiens, UniProt P28324-2 1-405); details: protein: recombinant; tags: N-terminal GST; dsDNA, one strand shown
T3 sequence: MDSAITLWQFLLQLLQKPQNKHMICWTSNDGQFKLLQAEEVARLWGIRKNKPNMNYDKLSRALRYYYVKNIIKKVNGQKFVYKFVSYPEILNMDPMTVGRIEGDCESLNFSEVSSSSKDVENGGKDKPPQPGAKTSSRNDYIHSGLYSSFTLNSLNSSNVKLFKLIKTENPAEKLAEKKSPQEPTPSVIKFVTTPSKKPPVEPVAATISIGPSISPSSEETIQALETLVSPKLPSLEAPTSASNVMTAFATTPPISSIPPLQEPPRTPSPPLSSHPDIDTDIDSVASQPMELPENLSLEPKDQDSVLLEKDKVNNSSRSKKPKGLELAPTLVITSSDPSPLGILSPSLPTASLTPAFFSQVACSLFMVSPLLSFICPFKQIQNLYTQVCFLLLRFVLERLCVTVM
Outline: as §1

[6] = biological target: T4, ELF3 (Homo sapiens, UniProt P78545 1-371); details: protein: recombinant; tags: N-terminal GST; dsDNA, one strand shown
T4 sequence: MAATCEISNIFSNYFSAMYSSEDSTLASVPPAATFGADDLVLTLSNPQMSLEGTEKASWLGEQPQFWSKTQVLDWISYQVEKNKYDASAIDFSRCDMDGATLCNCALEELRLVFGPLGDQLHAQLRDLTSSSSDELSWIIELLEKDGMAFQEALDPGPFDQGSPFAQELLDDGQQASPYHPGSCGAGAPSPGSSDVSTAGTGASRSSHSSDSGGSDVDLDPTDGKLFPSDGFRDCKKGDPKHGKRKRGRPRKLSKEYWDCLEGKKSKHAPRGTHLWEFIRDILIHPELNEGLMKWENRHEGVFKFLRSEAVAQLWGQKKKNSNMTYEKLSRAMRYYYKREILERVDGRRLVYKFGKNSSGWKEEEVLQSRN
Outline: as §1

[7] = biological target: CRX (Homo sapiens, UniProt O43186 1-299); details: protein: recombinant; tags: N-terminal GST; dsDNA, one strand shown
Outline: as §1

[8] = biological target: T5, ERF (Homo sapiens, UniProt P50548 1-548); details: protein: recombinant; tags: N-terminal GST; dsDNA, one strand shown
T5 sequence: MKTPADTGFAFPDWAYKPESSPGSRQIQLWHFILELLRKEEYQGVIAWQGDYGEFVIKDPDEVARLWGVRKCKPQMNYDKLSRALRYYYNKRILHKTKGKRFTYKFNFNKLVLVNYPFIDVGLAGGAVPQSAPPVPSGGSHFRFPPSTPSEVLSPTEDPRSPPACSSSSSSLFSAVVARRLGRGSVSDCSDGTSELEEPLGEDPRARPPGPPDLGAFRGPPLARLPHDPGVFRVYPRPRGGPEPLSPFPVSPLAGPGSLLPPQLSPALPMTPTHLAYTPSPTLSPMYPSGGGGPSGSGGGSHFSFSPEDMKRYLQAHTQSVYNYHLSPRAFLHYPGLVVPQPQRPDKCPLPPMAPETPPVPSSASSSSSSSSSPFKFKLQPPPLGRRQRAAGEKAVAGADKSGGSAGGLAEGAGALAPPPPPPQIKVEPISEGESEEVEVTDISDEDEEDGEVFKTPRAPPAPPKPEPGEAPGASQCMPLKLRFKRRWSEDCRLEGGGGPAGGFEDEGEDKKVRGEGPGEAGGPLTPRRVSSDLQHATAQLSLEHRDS
Outline: as §1

[9] = biological target: T6, ETV3L (Homo sapiens, UniProt Q6ZN32 1-361); details: protein: recombinant; tags: N-terminal GST; dsDNA, one strand shown
T6 sequence: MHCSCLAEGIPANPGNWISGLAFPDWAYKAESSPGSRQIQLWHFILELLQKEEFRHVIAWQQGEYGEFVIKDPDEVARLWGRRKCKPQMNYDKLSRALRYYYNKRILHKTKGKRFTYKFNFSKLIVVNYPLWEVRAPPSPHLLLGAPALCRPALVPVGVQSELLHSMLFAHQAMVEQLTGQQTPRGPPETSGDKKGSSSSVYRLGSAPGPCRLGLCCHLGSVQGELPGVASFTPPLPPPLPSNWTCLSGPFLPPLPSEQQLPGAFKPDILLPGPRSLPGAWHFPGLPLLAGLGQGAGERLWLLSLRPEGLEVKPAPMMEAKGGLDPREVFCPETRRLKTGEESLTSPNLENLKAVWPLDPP
Outline: as §1

[10] = biological target: T7, ETV3 (Homo sapiens, UniProt P41162-2 1-143); details: protein: recombinant; tags: N-terminal GST; dsDNA, one strand shown
T7 sequence: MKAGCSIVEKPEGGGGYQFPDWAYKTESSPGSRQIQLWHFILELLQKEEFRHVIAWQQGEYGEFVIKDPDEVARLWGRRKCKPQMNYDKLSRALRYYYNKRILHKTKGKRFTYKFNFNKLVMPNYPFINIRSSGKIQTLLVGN
Outline: as §1

[11] = biological target: T8, GABPA (Homo sapiens, UniProt Q06546 1-454); details: protein: recombinant; tags: N-terminal GST; dsDNA, one strand shown
T8 sequence: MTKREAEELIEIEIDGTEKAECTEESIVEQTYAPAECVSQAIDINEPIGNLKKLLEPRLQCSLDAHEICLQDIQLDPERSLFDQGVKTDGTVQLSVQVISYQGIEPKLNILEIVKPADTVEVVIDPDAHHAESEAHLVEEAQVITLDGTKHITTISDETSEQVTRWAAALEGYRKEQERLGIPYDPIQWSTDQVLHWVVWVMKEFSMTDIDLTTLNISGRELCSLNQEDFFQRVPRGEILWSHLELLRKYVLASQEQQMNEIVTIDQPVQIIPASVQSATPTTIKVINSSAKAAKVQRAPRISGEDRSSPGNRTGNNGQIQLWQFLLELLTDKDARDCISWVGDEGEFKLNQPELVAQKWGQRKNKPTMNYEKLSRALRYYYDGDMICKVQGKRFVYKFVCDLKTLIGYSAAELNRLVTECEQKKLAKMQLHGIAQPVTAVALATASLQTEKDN
Outline: as §1

[12] = biological target: T9, ETV2 (Homo sapiens, UniProt O00321 1-342); details: protein: recombinant; tags: N-terminal GST; dsDNA, one strand shown
T9 sequence: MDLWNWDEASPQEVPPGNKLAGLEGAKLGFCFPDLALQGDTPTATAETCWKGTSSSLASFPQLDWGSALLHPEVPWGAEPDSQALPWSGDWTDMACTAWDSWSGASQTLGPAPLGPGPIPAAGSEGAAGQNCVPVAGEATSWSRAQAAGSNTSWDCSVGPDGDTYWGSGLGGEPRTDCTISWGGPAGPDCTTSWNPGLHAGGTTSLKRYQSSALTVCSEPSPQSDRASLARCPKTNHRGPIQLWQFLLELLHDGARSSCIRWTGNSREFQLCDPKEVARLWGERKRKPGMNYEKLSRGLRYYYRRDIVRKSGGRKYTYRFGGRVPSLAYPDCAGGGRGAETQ
Outline: as §1

[13] = biological target: T10, ETS2 (Homo sapiens, UniProt P15036 1-469); details: protein: recombinant; tags: N-terminal GST; dsDNA, one strand shown
T10 sequence: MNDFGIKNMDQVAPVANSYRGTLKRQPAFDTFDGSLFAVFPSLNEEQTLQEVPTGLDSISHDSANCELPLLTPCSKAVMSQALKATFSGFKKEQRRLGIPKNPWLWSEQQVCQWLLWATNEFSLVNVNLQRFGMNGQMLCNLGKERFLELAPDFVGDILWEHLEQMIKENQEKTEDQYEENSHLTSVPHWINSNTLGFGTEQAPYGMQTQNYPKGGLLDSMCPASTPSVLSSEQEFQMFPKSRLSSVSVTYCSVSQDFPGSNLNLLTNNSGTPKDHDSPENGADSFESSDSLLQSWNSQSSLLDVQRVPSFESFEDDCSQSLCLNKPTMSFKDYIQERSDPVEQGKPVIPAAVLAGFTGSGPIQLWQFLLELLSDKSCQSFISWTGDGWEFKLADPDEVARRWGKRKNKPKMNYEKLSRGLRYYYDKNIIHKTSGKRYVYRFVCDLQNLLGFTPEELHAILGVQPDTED
Outline: as §1

[14] = biological target: T11, ETV7 (Homo sapiens, UniProt Q9Y603 1-341); details: protein: recombinant; tags: N-terminal GST; dsDNA, one strand shown
T11 sequence: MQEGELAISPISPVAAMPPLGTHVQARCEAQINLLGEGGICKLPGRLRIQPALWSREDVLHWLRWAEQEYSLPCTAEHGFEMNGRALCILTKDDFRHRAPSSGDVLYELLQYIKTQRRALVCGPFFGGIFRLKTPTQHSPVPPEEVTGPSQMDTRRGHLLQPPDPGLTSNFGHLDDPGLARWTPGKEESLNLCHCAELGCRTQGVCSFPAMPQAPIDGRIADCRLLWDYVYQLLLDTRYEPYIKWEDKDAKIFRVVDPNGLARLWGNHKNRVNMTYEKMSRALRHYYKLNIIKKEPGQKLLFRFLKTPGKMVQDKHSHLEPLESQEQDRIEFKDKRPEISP
Outline: as §1

[15] = biological target: ELF1 (Homo sapiens, UniProt P32519 1-619); details: protein: recombinant; tags: N-terminal GST; dsDNA, one strand shown
Outline: as §1

Sequence of HSF1 (Q00613 whole entry): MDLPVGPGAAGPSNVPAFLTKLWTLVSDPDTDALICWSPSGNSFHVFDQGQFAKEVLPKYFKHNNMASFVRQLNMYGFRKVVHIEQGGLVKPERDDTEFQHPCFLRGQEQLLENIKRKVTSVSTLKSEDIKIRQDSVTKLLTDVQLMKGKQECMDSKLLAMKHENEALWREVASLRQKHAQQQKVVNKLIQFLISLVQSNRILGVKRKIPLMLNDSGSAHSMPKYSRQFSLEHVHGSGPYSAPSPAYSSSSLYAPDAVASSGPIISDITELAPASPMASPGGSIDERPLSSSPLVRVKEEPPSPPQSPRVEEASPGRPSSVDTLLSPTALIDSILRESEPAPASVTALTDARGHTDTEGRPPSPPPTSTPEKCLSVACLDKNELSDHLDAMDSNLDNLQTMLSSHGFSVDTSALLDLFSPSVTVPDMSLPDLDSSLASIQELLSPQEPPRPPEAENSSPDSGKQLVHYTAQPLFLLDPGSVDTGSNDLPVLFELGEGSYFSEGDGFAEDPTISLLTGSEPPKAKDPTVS
Sequence of CRX (O43186 whole entry): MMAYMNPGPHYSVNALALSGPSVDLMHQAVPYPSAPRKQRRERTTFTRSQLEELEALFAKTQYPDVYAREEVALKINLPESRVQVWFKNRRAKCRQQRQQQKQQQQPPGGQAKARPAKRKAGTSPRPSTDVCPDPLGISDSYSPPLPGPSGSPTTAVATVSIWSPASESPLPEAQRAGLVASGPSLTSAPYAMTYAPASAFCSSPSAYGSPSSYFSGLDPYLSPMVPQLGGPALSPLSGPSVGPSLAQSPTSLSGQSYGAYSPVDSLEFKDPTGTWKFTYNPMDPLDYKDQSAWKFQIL
Sequence of ELF4 (Q99607 whole entry): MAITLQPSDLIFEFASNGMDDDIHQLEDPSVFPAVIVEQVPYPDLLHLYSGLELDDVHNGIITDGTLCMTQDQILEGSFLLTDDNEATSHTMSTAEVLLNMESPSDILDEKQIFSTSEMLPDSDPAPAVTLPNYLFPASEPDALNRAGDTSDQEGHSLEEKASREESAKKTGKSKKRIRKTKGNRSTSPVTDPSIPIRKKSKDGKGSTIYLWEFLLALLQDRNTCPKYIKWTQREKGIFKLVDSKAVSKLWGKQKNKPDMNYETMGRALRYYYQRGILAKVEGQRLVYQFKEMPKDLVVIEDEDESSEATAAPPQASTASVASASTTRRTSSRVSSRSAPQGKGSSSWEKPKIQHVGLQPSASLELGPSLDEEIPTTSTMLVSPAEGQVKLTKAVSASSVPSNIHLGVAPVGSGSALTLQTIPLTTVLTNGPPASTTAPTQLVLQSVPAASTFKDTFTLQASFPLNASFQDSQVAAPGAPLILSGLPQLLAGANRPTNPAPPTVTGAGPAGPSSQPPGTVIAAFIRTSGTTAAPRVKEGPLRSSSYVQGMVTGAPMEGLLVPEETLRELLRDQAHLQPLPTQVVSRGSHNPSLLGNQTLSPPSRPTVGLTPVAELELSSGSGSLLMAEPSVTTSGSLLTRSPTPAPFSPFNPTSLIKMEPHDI
Sequence of ELF1 (P32519 whole entry): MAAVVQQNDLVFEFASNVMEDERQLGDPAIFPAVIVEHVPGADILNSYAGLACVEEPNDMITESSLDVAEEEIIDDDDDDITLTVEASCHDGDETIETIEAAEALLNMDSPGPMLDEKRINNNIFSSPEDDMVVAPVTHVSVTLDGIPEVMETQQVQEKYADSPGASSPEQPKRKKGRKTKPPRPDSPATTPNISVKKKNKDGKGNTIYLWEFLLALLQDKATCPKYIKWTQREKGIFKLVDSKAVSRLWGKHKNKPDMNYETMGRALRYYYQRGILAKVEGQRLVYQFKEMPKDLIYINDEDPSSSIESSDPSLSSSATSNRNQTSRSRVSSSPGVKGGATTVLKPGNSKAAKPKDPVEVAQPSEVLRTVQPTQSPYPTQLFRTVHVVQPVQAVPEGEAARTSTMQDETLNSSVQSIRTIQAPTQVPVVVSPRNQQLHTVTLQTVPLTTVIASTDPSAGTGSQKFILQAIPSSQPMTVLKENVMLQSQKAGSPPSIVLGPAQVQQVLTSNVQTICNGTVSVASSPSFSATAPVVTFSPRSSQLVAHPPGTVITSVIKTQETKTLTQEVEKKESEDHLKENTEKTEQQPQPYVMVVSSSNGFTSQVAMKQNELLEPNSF

Sequence	binding signal [1]	binding signal [2]	binding signal [3]	binding signal [4]	binding signal [5]	binding signal [6]	binding signal [7]	binding signal [8]	binding signal [9]	binding signal [10]	binding signal [11]	binding signal [12]	binding signal [13]	binding signal [14]	binding signal [15]
CCAGCT	1.06 fold enrichment (6-mer frequency, TF over GST control)	1.02 fold enrichment (6-mer frequency, TF over GST control)	1.03 fold enrichment (6-mer frequency, TF over GST control)	1.02 fold enrichment (6-mer frequency, TF over GST control)	1.14 fold enrichment (6-mer frequency, TF over GST control)	1.04 fold enrichment (6-mer frequency, TF over GST control)	1.1 fold enrichment (6-mer frequency, TF over GST control)	1.01 fold enrichment (6-mer frequency, TF over GST control)	1.03 fold enrichment (6-mer frequency, TF over GST control)	1 fold enrichment (6-mer frequency, TF over GST control)	–	–	–	–	–
GCCTAG	–	–	1.21 fold enrichment (6-mer frequency, TF over GST control)	–	1.03 fold enrichment (6-mer frequency, TF over GST control)	–	–	1.06 fold enrichment (6-mer frequency, TF over GST control)	–	–	1.02 fold enrichment (6-mer frequency, TF over GST control)	1.08 fold enrichment (6-mer frequency, TF over GST control)	1 fold enrichment (6-mer frequency, TF over GST control)	1 fold enrichment (6-mer frequency, TF over GST control)	–
GATCAT	–	1.1 fold enrichment (6-mer frequency, TF over GST control)	1.3 fold enrichment (6-mer frequency, TF over GST control)	–	1.07 fold enrichment (6-mer frequency, TF over GST control)	1.05 fold enrichment (6-mer frequency, TF over GST control)	1.48 fold enrichment (6-mer frequency, TF over GST control)	1.09 fold enrichment (6-mer frequency, TF over GST control)	1 fold enrichment (6-mer frequency, TF over GST control)	–	–	–	–	1.04 fold enrichment (6-mer frequency, TF over GST control)	1.01 fold enrichment (6-mer frequency, TF over GST control)
